Screening data deposited in PubChem BioAssay by National Center for Advancing Translational Sciences (NCATS).
The sample as a whole holds a higher share of hits than the screen did.
BLM inh: qHTS Assay for Inhibitors of Bloom's syndrome helicase (BLM) | recombinant BLM DNA unwinding, fluorescence dequenching | Potency, µM (highest dose often 56.1 µM), for inactives: top-dose activity change, negative = inhibition, hits mostly inhibitors | 0.2% of 350,000 active | AID 2528, 2010;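 note: plate controls were vehicle for no effect and no enzyme for full effect; nearly all actives have a fitted effect of over 35% in size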
L3MBTL1 inh: qHTS Assay for the Inhibitors of L3MBTL1. Lethal(3)malignant brain tumor-like protein 1 (Homo sapiens), Q9Y468. AlphaScreen L3MBTL1–H3K9me1 peptide binding. Potency, µM (doses to about 57.1 µM), for inactives: top-dose activity, negative = inhibition, actives largely listed as inhibitors. 0.66% of 230,000 active. AID 485360, 2010; note: nearly all actives have a fitted effect of over 60% in size
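AlphaScreen assay: L3MBTL1 (50 nM final) was preincubated 30 min at room temperature with biotinylated H3(1-15)K9me1 peptide (75 nM final), then 30 min with library compounds; streptavidin donor and nickel chelate acceptor beads (10 ug/mL final) added, 30 min dark.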
RGS12 GoLoco inh: qHTS Assay for Inhibitors of RGS12 GoLoco Motif Activity (Red Fluorophore); Potency, µM (series often up to 61.6 µM), inactives show at the top dose activity, negative = inhibition, hits mostly inhibitors; Guanine nucleotide-binding protein G(i) subunit alpha-1 (Homo sapiens), P63096; 0.44% of 230,000 active; Gai1:RGS12 GoLoco peptide FP, rhodamine, 10 min; active = well fitted inhibition curve with a large enough effect, not every such curve was filed as active; inactive = no such curve, though single readings can be large or run the other way; note: nearly all actives have a fitted effect of over 30% in size
RECQ1 inh-1: qHTS Assay for Inhibitors of RecQ-Like Dna Helicase 1 (RECQ1) | ATP-dependent DNA helicase Q1 (Homo sapiens), P46063 | RECQ1 DNA unwinding, red fluorescence kinetic read | 0.54% of 240,000 active | Potency, µM (titrated, usually from 57.3 µM), for the others: at the top dose activity, negative = inhibition, usual class: inhibitors;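 note: plate controls were vehicle for no effect and no enzyme for full effect; nearly all actives have a fitted effect of over 30% in size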
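50 nM RECQ1T1 preincubated 15 min with compound in Tris pH 8.0 buffer with MgCl2, DTT, Tween-20 and 2.5 ug/ml poly(dI-dC); started with 200 nM TAMRA/BHQ-2 forked duplex and 2 mM ATP. Unwinding read as fluorescence (525/598 nm), two reads 2 h apart.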
APE1 inh: qHTS Assay for Inhibitors of the Human Apurinic/apyrimidinic Endonuclease 1 (APE1); 0.35% of 350,000 active; Potency, µM (doses to about 65.8 µM), inactives show top-dose activity change, negative = inhibition, usual class: inhibitors; recombinant APE1, TAMRA/BHQ-2 abasic DNA cleavage fluorescence; AID 2517, 2012;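 note: plate controls were vehicle for no effect and reference inhibitor for full effect; nearly all actives have a fitted effect of over 55% in size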
Target sequence (P27695 whole entry, looked up): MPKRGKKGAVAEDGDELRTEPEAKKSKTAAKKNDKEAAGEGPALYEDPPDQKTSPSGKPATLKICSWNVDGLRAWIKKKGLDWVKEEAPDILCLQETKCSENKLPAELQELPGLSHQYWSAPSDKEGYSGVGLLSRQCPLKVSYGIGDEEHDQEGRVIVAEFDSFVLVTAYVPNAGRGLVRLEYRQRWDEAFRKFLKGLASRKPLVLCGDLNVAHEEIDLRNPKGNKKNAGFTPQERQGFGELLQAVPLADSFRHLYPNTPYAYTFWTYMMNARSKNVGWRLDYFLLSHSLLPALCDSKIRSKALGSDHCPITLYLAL
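Compound pre-exposure to 0.75 nM APE1, 15 min at ambient temperature. Reaction initiated with 50 nM TAMRA/BHQ-2 THF substrate, read immediately in kinetic mode, 525 nm excitation, 598 nm emission.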
JMJD2E inh: qHTS Assay for Inhibitors of Human Jumonji Domain Containing 2E (JMJD2E). JMJD2E catalytic domain, FDH-coupled NADH fluorescence (FDH is formaldehyde dehydrogenase). AID 2147, 2009. 1.6% of 230,000 active. Lysine-specific demethylase 4E (Homo sapiens), B2RXH2. Potency, µM (doses to about 57.1 µM), inactives show at the highest dose activity change, negative = inhibition, most hits filed as inhibitors; active = well fitted inhibition curve with a large enough effect, not every such curve was filed as active; inconclusive = small, poorly fitted or top-dose-only effect, or another doubt; inactive = no such curve, though single readings can be large or run the other way;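 note: 0% = wells with enzyme and -100% = buffer wells without enzyme; nearly all actives have a fitted effect of over 50% in size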
RECQ1 conf: Confirmation qHTS Assay for Inhibitors of RecQ-Like Dna Helicase 1 (RECQ1); Potency, µM (top dose mostly 229 µM), inactives show at the highest dose activity change, negative = inhibition, actives largely listed as inhibitors; shares compounds with RECQ1 inh-1; RECQ1 helicase DNA unwinding, fluorescence; AID 2708, 2010; 28% of 610 active; note: nearly all actives have a fitted effect of over 45% in size
RECQ1 ADP FP: Counterscreen for RECQ1 Inhibitors: ADP Fluorescence Polarization Displacement Assay | shares compounds with RECQ1 inh-1 | AID 2711, 2010 | Potency, µM (doses to about 228 µM), inactives show top-dose activity change, negative = inhibition, actives largely listed as inhibitors | ADP fluorescence polarization displacement counterscreen | 27% of 530 active; note: nearly all actives have a fitted effect of over 45% in size
RECQ1 inh-2: Confirmation qHTS Assay for Inhibitors of RecQ-Like Dna Helicase 1 (RECQ1) - Round 2 Cherry Picks. 15% of 1,100 active. recombinant RECQ1 DNA unwinding, red fluorescence. shares compounds with RECQ1 inh-1. Potency, µM (top dose mostly 119 µM), inactives show at the top dose activity, negative = inhibition, actives largely listed as inhibitors; note: nearly all actives have a fitted effect of over 50% in size
Starred values were filed as active, the others as inactive; ? = inconclusive; nt = no result shown. Unless noted, calls come from the whole dose curve; as a rule, active = well fitted curve in the direction sought with a large enough effect; inconclusive = small, poorly fitted or top-dose-only effect, or another doubt; inactive = no such curve, though single readings can be large; an effect the other way counts as inactive or inconclusive. Unless noted, % is set by controls: 0 for no effect and ±100 for the full control effect; potency is the fitted concentration of half-maximal effect.

SMILES	BLM inh	L3MBTL1 inh	RGS12 GoLoco inh	RECQ1 inh-1	APE1 inh	JMJD2E inh	RECQ1 conf	RECQ1 ADP FP	RECQ1 inh-2
CCOC(=O)c1ccc2c(c1)N(C)C(=O)c1ccccc1S2	-5.1%	nt	nt	nt	-3.1%	nt	nt	nt	nt
O=C(CSc1n[nH]c(-c2ccccc2)n1)c1ccc(O)c(O)c1	-2.5%	?	1.3%	20µM*	?	28.2µM*	nt	nt	?
O=C1CCNc2c(Cl)cc(Cl)cc21	-0.1%	42.1%	7.6%	-8.8%	-0.9%	-3.5%	nt	nt	nt
CCS(=O)(=O)c1oc(-c2ccc(F)cc2)nc1S(=O)(=O)c1ccccc1	-2.6%	nt	nt	nt	nt	nt	nt	nt	nt
O=C(c1ccccc1)c1ccc2nc(Nc3cc(Cl)ccc3O)c3nncn3c2c1	-3.7%	nt	nt	nt	nt	nt	nt	nt	nt
CCCCCCCCCc1ccc(OCCOCCO)cc1	nt	nt	nt	nt	-1.1%	nt	nt	nt	nt
CCCCC(=O)N/N=C/c1ccc(-c2ccc([N+](=O)[O-])cc2)o1	-3.0%	-9.2%	24.9%	-5.9%	0.6%	-11.1%	nt	nt	nt
CNc1cccc2c1C(=O)c1ccccc1C2=O	-15.0%	8.91µM*	64.2%	-16.6%	-6.9%	-8.4%	nt	nt	nt
N#C/C(=C/c1ccc(F)cc1)S(=O)(=O)c1ccccc1	-24.4%	53.0%	9.3%	-9.3%	-2.4%	-9.9%	nt	nt	nt
Cc1ccccc1NC(=O)CSc1nc(N)c2c3c(sc2n1)CSC(C)(C)C3	-5.7%	-5.3%	5.3%	22.4µM*	-1.7%	18.5%	nt	nt	-18.4%
CC(C)N(Cc1nc(-c2ccc(Cl)cc2)no1)C(=O)c1ccco1	-6.2%	nt	nt	nt	nt	nt	nt	nt	nt
COc1ccc(CCNCC(C)c2ccccc2)cc1 (stereo not drawn)	-2.6%	nt	nt	nt	-1.4%	nt	nt	nt	nt
CCn1c(=O)c(=O)[nH]c2cc(C(=O)N3CCN(c4ccccc4F)CC3)ccc21	-3.1%	-0.1%	128.3%	25.1µM*	0.3%	-8.8%	nt	nt	79.4µM*
COC(=O)C(C(=O)OC)[C@@H](NC(=O)OCc1ccccc1)c1ccccc1	-2.9%	nt	1.2%	-3.6%	-2.8%	4.7%	nt	nt	nt
Cc1ccc(-c2cc(C(=O)NCCc3ccccc3)c3c(-c4ccc(C)cc4)[nH]nc3n2)cc1	2.2%	nt	nt	nt	nt	nt	nt	nt	nt
O=[N+]([O-])c1ccc(Nc2nc(Cl)nc(NCCO)n2)cc1	0.2%	9.6%	10.0%	-0.5%	9.0%	1.5%	nt	nt	nt
